Source: PubChem
DT40 TDP1 CPT: growth inhibition of DT40 Tdp1-/-;hTDP1 cells with camptothecin (screen for TDP1 inhibitors) | chicken DT40 Tdp1-/-;hTDP1 cells + 20 nM CPT, ATP luminescence, 48 h | Potency, µM (doses to about 46.2 µM), hits mostly inhibitors | 420,000 tested, 12% active; also: nearly all actives have a fitted effect of over 55% in size
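Chicken DT40 Tdp1-/- cells stably complemented with human TDP1 were seeded at 400 cells/well in medium containing 20 nM camptothecin, exposed to pin-transferred compounds, and grown at 37 °C for at least 48 hr. Viability was read as ATP luminescence.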
IL1B secr inh: inhibitors of inflammasome signaling (IL-1 beta secretion); 360,000 tested, 4.7% active; AID 743279; THP-1 LPS/ATP IL-1B secretion, AlphaLISA, 16 h; stronger effect = lower value; activity change, % at 57.5 µM; in the data active = activity change below about -50%; inconclusive = mostly about -30% to -49%
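Secreted IL-1B measured by AlphaLISA bead assay after 16 h compound exposure of THP-1 cells; compounds (final up to 57.5 uM) added 1 h before LPS (250 ng/mL) and ATP (1.25 mM) stimulation; lower signal means less secretion.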
HT1080-NT tox: kills 2HG-producing HT-1080-NT fibrosarcoma cells | HT-1080-NT fibrosarcoma viability, CellTiter-Glo ATP luminescence, 48 h | Potency, µM (top dose mostly 46.1 µM), most hits filed as cytotoxic | 360,000 tested, 1.6% active | AID 686970;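 also: NT is the 2HG producing partner of a matched IDH1 knockdown line; nearly all actives have a fitted effect of over 55% in size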
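Fibrosarcoma NT cells, 750 per well in 5% FBS RPMI, were exposed to compound for 48 hours. Viability: CellTiter-Glo luminescence.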
TDP1 cell noCPT: qHTS for Inhibitors of human tyrosyl-DNA phosphodiesterase 1 (TDP1): qHTS in cells in absence of CPT; 420,000 tested, 15% active; DT40 Tdp1-/- hTDP1 cells, no CPT, ATP luminescence, 48 h; Potency, µM (top dose mostly 46.2 µM), usual class: inhibitors; also: nearly all actives have a fitted effect of over 55% in size
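Growth kinetics read by CellTiter-Glo luminescence after ≥48 hr at 37 °C. Cells: DT40 Tdp1-/- stably carrying human TDP1, 400 per well, compound exposure in the absence of CPT (DMSO vehicle).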
HT1080 IDH1KD tx: kills HT-1080 cells with IDH1 knockdown; HT-1080 IDH1 knockdown viability, ATP luminescence, 48 h; Potency, µM (top dose mostly 46.1 µM), hits mostly cytotoxic; 360,000 tested, 2% active
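Luminescent ATP read-out (CellTiter-Glo, 10 min at room temperature) after 48 h compound exposure at 37 °C gave viability of IDH1-knockdown HT-1080 cells. Activity was normalised to DMSO and cell-free wells, then fitted as concentration-response curves.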
Numbers stand for hits; - = inactive; ? = inconclusive; . = no result shown; [ ] = remark or other dose. Most compounds without a hit are left out; they make up all but 19% or so of the library. Unless noted, calls follow the shape of the dose curve; as a rule, active = well fitted curve in the direction sought with a large enough effect; inconclusive = small, poorly fitted or top-dose-only effect, or another doubt; inactive = no such curve, though single readings can be large; an effect the other way counts as inactive or inconclusive.

SMILES | DT40 TDP1 CPT | IL1B secr inh | HT1080-NT tox | TDP1 cell noCPT | HT1080 IDH1KD tx
Cc1cccc(Nc2ccc(S(=O)(=O)N3CCOCC3)cc2[N+](=O)[O-])c1 | ? | - | -[9.24 µM] | - | -
COc1cccc(NC(=O)c2oc3ccccc3c2NC(C)=O)c1 | - | - | - | - | -
Cc1cc(F)ccc1C(O)c1ncc(-c2cccc(OCc3ccccc3)c2)[nH]1 (stereo unspecified) | ? | - | ? | 16µM | ?
CCC(=O)Nc1ccc(NC(=O)c2ccc3c(c2)OCO3)cc1 | - | - | - | - | -
CCCc1nc(NCc2ccncc2)c2nnn(Cc3ccccc3F)c2n1 | ? | - | ? | 15µM | 18µM
Cc1ccc(OCc2nc(-c3ccc(-n4cccc4)cc3)no2)cc1C | - | - | - | - | -
COc1ccc(C(=O)[C@@H]2CC[C@](C)(C(=O)O)C2(C)C)cc1 | - | - | - | - | -
O=C(c1[nH]c(C(F)(F)F)nc1-c1ccccc1)N1CCN(Cc2c(F)cccc2Cl)CC1 | - | - | - | - | -
Cc1ncc2c(c1CNC(=O)c1ccc3c(c1)OCO3)CCN(C(=O)C1Cc3ccccc3O1)C2 (stereo unspecified) | -[9.04 µM] | . | . | - | .
O=C(Cc1ccccc1)Nc1ccc(NC(=O)c2ccco2)cc1 | - | ? | - | - | -
COc1ccc(O)c(/C=N/Nc2nc(Nc3ccccc3)nc(-n3nc(C)cc3C)n2)c1 | 0.58µM | - | ? | 0.52µM | 16µM
Cc1c(CCCl)c(Cl)n2c(nc3ccccc32)c1C#N | 0.92µM | -112.9 | 2.59µM | 0.651µM | 2.31µM
CCN(CC)Cc1c(O)ccc2c(=O)c(-c3ccccc3)coc12 | 9.2µM | - | - | ? | -
Cc1ccc(CSc2nc(=O)c3c(C)cc(C)nc3n2C2CC2)cc1 | 21µM | . | . | 21µM | .
Cn1c(=O)c2[nH]c(COc3ccc(C(C)(C)C)cc3)nc2n(C)c1=O | 8.2µM | - | - | 4.6µM | -
CCN1CCCC1CNC(=O)C1CCN(Cc2nc(-c3cccc(Br)c3)oc2C)CC1 (stereo unspecified) | 5.8µM | -83 | 21µM | 2.9µM | ?
CCOC(=O)c1c(C)n(C)c2ccc(OCC(O)CNC(CC)CO)cc12 (stereo unspecified) | - | ? | - | - | -
CCCCC(=O)Nc1ccc2c(c1)nc(CCN1CCN(c3ccccn3)CC1)n2C | ? | - | - | - | -
Cc1cc(OCC(=O)Nc2ccccc2C(N)=O)c2c(C)cc(=O)oc2c1 | ? | - | - | 23µM | -
COCCNC(=O)COC(=O)c1cccnc1SC | 18.4µM | - | - | - | -
O=S(=O)(NC1CC1)c1ccc(Br)cc1N1CCC[C@H]1CO | ? | - | - | ? | -
O=C(c1ccc2ccccc2c1)N1CCN(S(=O)(=O)/C=C/c2ccccc2)CC1 | 16µM | - | - | 26µM | -
COc1ccc(C(=O)NCc2ccon2)cc1OC1CCN(C(C)C)CC1 | - | - | - | - | -
Cc1nn(CC(=O)NC2CCCCC2)c(C)c1[N+](=O)[O-] | - | - | - | - | -
CCCC(=O)NC(=S)Nc1c(C)cc(Br)cc1C | ? | - | - | 16.4µM | -
SMILES | DT40 TDP1 CPT | IL1B secr inh | HT1080-NT tox | TDP1 cell noCPT | HT1080 IDH1KD tx
CCc1ccc(-c2[nH]c3c(c2-c2sc(C)c(C(=O)OC)c2O)c(=O)[nH]c(=O)n3C)cc1 | 7.3µM | . | . | 5.8µM | .
CCOC(=O)CSc1nnc(-c2c[nH]c3ccccc23)o1 | - | -93 | - | - | -
Cc1ccc(N(C(=O)Cc2cccs2)C(C(=O)NC2CCCC2)c2ccncc2)cc1 (stereo unspecified) | ? | - | - | - | -
CCCOc1cccc(C(=O)Nc2ccc(-c3nc4ccccc4o3)cc2)c1 | ? | . | . | 13µM | .
COc1cccc(C(=O)Nc2ccc(N3CCN(C(=O)c4cccs4)CC3)cc2)c1 | 2.3µM | -87 | ? | 4.6µM | 2.6µM
CCN(CC)CCNC(=O)c1cc2c(-c3ccc(Cl)cc3)nn(C)c2s1 | ? | -90 | 18µM | ? | 18µM
Cc1ccc2c(c1)/C(=C/c1ccccc1C)C(=O)N2 | - | -99.9 | ? | ? | ?
CCOC(=O)c1ccc(NC(=S)NCCC2=CCCCC2)cc1 | 29µM | - | - | 21µM | -
CCc1nn(CC(=O)NCc2cccc(OC)c2OC)c(=O)c2cc3occc3n12 | - | . | . | - | .
CC(=O)Cc1nsc(NC(=O)c2ccc(COc3ccccc3C)o2)n1 | - | - | ? | - | ?
Cc1cccc(C)c1OCC(=O)Nc1cccc(NC(=O)c2ccco2)c1 | ? | - | - | ? | -
COC1=C(N)C(=O)c2nc(-c3nc(C(=O)O)c(C)c(-c4ccc(OC)c(OC)c4O)c3N)ccc2C1=O | 0.041µM | -106 | 0.0092µM | 0.1µM | 0.0082µM
OCCCNC(=S)Nc1ccc(Br)cc1Cl | - | - | - | - | -
CCc1ccccc1NC(=O)c1sc2nc3n(c(=O)c2c1C)CCC3 | - | . | . | ? | .
Cc1ccc(NC(=S)NCCC2=CCCCC2)cc1 | ? | - | - | 23µM | -
CCCC1=NN(C(=O)Cc2ccc(OC)c(OC)c2)C(O)(C(F)(F)F)C1 (stereo unspecified) | - | - | - | - | -
CCCCN(C)CCNC(=O)c1cc(-c2ccc(Cl)s2)nc2ccccc12 | 23µM | . | . | 23µM | .
O=C(NC1CCCC1)C(C1CC1)n1c(-c2ccncc2)nc2ccccc21 (stereo unspecified) | - | - | - | - | -
O=c1c2sc3ccccc3c2n(Cc2cccc(C(F)(F)F)c2)c(=O)n1-c1ccccc1 | ? | . | . | 13µM | .
Cc1cc(NC(=O)CSc2nnc3c(C)cc4c(C)ccc(C)c4n23)no1 | 1.2µM | - | 6.3µM | 1.5µM | 6.3µM
Fc1ccc(Nc2nnc(-c3ccncc3)s2)cc1Cl | - | - | - | - | -
CCCn1c2ccccc2c2cnn(CC(=O)NCCCN(Cc3ccccc3)C(C)C)c(=O)c21 | ? | . | . | 20.6µM | .
COc1ccc(N2CCC(CNC(=S)Nc3cc(C)cc(C)c3)C2)cc1 (stereo unspecified) | ? | -91 | ? | 15µM | ?
COc1ccc(N=C2S/C(=C\c3cc(C)n(C)c3C)C(=O)N2CC(C)C)cc1 | ? | - | - | 18µM | -
Clc1ncnc2scc(-c3ccccc3)c12 | ? | -70 | - | ? | -
O=C1[C@@H](Oc2ccccc2)[C@@H](c2ccccc2)N1c1cccnc1 | ? | - | - | 13µM | -
CCC1=NN(C(=O)Cc2ccc(OC)cc2)C(O)(C(F)(F)F)C1 (stereo unspecified) | 29µM | - | - | 21µM | ?
